# According to PubChem BioAssay (NCATS):
# A number with no mark means an inactive call. Records with an inconclusive call do not appear. A call without a number means that no potency is given here. Activity calls are given as the source filed them. Unless noted, calls come from the whole dose curve; as a rule, active = well fitted curve in the direction sought with a large enough effect; inconclusive = small, poorly fitted or top-dose-only effect, or another doubt; inactive = no such curve, though single readings can be large; an effect the other way counts as inactive or inconclusive.
# Tests used:
# [1] = target: Calcium and integrin-binding protein 1 (Homo sapiens) (UniProt Q99828); assay: Primary qHTS for Identification of Calcium Integrin Binding Protein 1 (CIB1) Competitor (AID 1508620);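 note: GST tagged CIB1 binding a fluorescein labelled alphaIIb integrin peptide tracer; top concentration of the series differs between compounds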
# Procedure, shortened: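 Fluorescence polarization competition: GST-tagged CIB1 (1 uM final) preincubated with compound 15 min at room temperature, then FITC-labelled alphaIIb peptide (100 nM final) added. After 15 min at room temperature, polarization read at Ex 480/Em 540.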
# [2] = Primary qHTS for inhibitors of nuclear receptor binding SET domain protein 2 (NSD2) in an isogenic RCH-ACV NSD2 p.E1099K mutant (9B) (AID 1645876); note: potency is the fitted concentration of half-maximal effect; nearly all actives have a fitted effect of over 70% in size
# [3] = Primary qHTS for inhibitors of nuclear receptor binding SET domain protein 2 (NSD2) in an RCH-ACV wild type WT cells (2C) (AID 1645877); note: potency is the fitted concentration of half-maximal effect; nearly all actives have a fitted effect of over 70% in size
# [4] = target: Glutathione peroxidase 1 (Homo sapiens) (UniProt P07203); assay: Primary qHTS Assay for Inhibitors of Recombinant Selenoprotein Glutathione Peroxidase 1 (GPX1) (AID 1845191); note: nearly all actives have a fitted effect of over 65% in size
# Procedure, shortened: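 GR-coupled readout: NADPH consumption tracked by fluorescence, ex 340/em 450 nm, at t=0 and after 15 min at RT. Final mix 10 nM GPX1, 1 mM GSH, 0.5 mM CHP, 0.5 mM NADPH, 100 nM GR, 0.01% BSA, following 30 min enzyme–compound preincubation.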
# [5] = target: Phospholipid hydroperoxide glutathione peroxidase GPX4 (Homo sapiens) (UniProt P36969); assay: Primary qHTS Assay for Inhibitors of Recombinant Selenoprotein Glutathione Peroxidase 4 (GPX4) (AID 1845192); note: nearly all actives have a fitted effect of over 65% in size
# Procedure, shortened: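 Steps: GPX4 plus compound, 30 min RT; add GR/GSH/NADPH master mix; start with cumene hydroperoxide; read 340/450 nm fluorescence at 0 and 15 min. Finals were 200 nM GPX4, 1 mM GSH, 0.5 mM CHP, 0.5 mM NADPH, 100 nM GR.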
# [6] = target: Luciferin 4-monooxygenase (Photinus pyralis) (UniProt P08659); assay: Primary firefly luciferase (FLuc) qHTS assay for identification of artifact compounds. (AID 1845220); details: outcome: dose series up to 54.1 µM unless noted; note: nearly all actives have a fitted effect of over 60% in size
# Procedure, shortened: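 Enzymatic FLuc inhibition assay: compounds pre-exposed to luciferin/ATP (10 uM each) for 15 min, then purified P. pyralis enzyme at 10 nM added. Read-out: luminescence at 5 min.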
# [7] = Primary fluorescence-based thiol-reactive (MSTI) qHTS assay for identification of artifact compounds. (AID 1845221); note: nearly all actives have a fitted effect of over 65% in size; note: potency is the fitted concentration of half-maximal effect
# Procedure, shortened: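 qHTS titration of compound; 4 uM MSTI, PBS pH 7.4, 2% DMSO; 1 h RT, dark; fluorescence 525/598 nm; normalized to Acetyl-MSTI and MSTI; 4-parameter Hill fit.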
# [8] = tested on: Nanoluciferase (engineered Oplophorus gracilirostris luciferase); assay: Primary Nanoluciferase (NLuc) qHTS assay for identification of artifact compounds. (AID 1845222);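 note: NLuc secreted into diluted conditioned medium of S16 cells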
# Procedure, shortened: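 S16 cell supernatant NLuc, 1:55; cpds qHTS; 15 min RT dark; Nano-Glo substrate 1:100, 5 min; luminescence; Hill fit of % inhibition.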
# [9] = Primary redox qHTS assay for identification of artifact compounds. (AID 1845223)
# Procedure, shortened: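 Redox-cycling detection via DTT (250 uM final) oxidation coupled to Amplex Red (25 uM)/HRP (250 mU/mL) in HBSS. 15 min preincubation plus 30 min after DTT, room temperature. Ex/Em 525/598 nm; 4-parameter Hill fit against DMSO and 10 uM DA3003.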
# [10] = tested on: JEG-3; assay: Primary qHTS to identify gynecologic anti-cancer compounds using libraries of approved drugs and bioactive compounds (AID 1345084); details: Gynecologic cancer cell panel viability, ATPlite luminescence, 48 h; series mostly up to 57.5 µM; note: nearly all actives have a fitted effect of over 55% in size
# Procedure, shortened: (§1)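 Cells, 1,000 per well, were allowed to settle for 16 h at 37 C before compound addition. Five concentrations were tested for 48 h, and viability was read by ATPlite luminescence after 15 min at room temperature.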
# [11] = P-glycoprotein substrates identified in KB-8-5-11 adenocarcinoma cell line, qHTS therapeutic library screen (AID 1346987); note: potency is the fitted concentration of half-maximal effect; nearly all actives have a fitted effect of over 65% in size
# Procedure, shortened: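 Compounds are pinned in dose-response onto KB-8-5-11 cells (500 cells/well, colchicine-free medium) and left 72 h at 37 degree C. CellTiter-Glo luminescence then yields AC50 values.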
# [12] = Confirmatory qHTS for VERO E6 Cytotoxicity Assay: Counterscreen for SARS-CoV-2 CPE Assay (AID 1508605; calls by dose curve; note: nearly all actives have a fitted effect of over 60% in size)
# [13] = Confirmatory qHTS for activators (rescue) of SARS-CoV-2 Cytopathic Effect (CPE) (AID 1508606; calls by dose curve; note: potency is the fitted concentration of half-maximal effect; nearly all actives have a fitted effect of over 70% in size)
# [14] = tested on: Zika virus NS2B-NS3 protease (linked construct); assay: Primary screen NINDS Rhodamine qHTS for Zika virus inhibitors (AID 1347160); note: nearly all actives have a fitted effect of over 55% in size
# Procedure, shortened: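 Rhodamine110-peptide cleavage (1.5 µM substrate) by 25 nM linked NS2B-NS3 enzyme at pH 8.0 (Tris, Tween 20), after 15 min RT preincubation with compounds; 15-min fluorescence change normalized to controls and Hill-fitted.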
# [15] = tested on: C33A; assay: Primary qHTS to identify gynecologic anti-cancer compounds using libraries of approved drugs and bioactive compounds (AID 1345084); details: Gynecologic cancer cell panel viability, ATPlite luminescence, 48 h; series mostly up to 57.5 µM; note: nearly all actives have a fitted effect of over 55% in size
# Procedure, shortened: as §1
# [16] = tested on: CAOV3; assay: as above; details: Gynecologic cancer cell panel viability, ATPlite luminescence, 48 h; series mostly up to 57.5 µM
# Procedure, shortened: as §1
# [17] = tested on: CASKI; assay: as above; details: Gynecologic cancer cell panel viability, ATPlite luminescence, 48 h; series mostly up to 57.5 µM
# Procedure, shortened: as §1
# [18] = tested on: Es-2; assay: as above; details: Gynecologic cancer cell panel viability, ATPlite luminescence, 48 h; series mostly up to 57.5 µM
# Procedure, shortened: as §1
# [19] = tested on: HeLa; assay: as above; details: Gynecologic cancer cell panel viability, ATPlite luminescence, 48 h; series mostly up to 57.5 µM
# Procedure, shortened: as §1
# [20] = tested on: OV90; assay: as above; details: Gynecologic cancer cell panel viability, ATPlite luminescence, 48 h; series mostly up to 57.5 µM
# Procedure, shortened: as §1
# [21] = tested on: Tov-21-G; assay: as above; details: Gynecologic cancer cell panel viability, ATPlite luminescence, 48 h; series mostly up to 57.5 µM
# Procedure, shortened: as §1
# [22] = tested on: Tov112D; assay: as above; details: Gynecologic cancer cell panel viability, ATPlite luminescence, 48 h; series mostly up to 57.5 µM
# Procedure, shortened: as §1
# [23] = qHTS for Inhibitors of the Functional Ribonucleoprotein Complex (vRNP) of Lassa (LASV) Arenavirus: LASV Primary Screen - GLuc reporter signal (AID 1347082; calls by dose curve; tested in HEK293 reporter line; note: nearly all actives have a fitted effect of over 60% in size)
# [24] = qHTS Assay for Identifying Gametocytocidal Compounds (AID 743244);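 note: actives lower the fluorescent signal which means gametocytes are killed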; details: P. falciparum 3D7 stage III-V gametocytes, alamarBlue, 72 h; max response: stronger effect = lower value
# Procedure, shortened: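 P. falciparum 3D7 stage III–V gametocytes (20,000 cells/well) were exposed to compounds for 72 h at 37 °C, 5% CO2. AlamarBlue was then added for 24 h; decreased resorufin fluorescence (Ex 525/Em 598 nm) indicated loss of viability.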
# [25] = Drug repurposing screens with cells derived from glioblastoma tumor samples (AID 1345199); details: GBM patient neurospheres viability, ATP luminescence, 48 h; Potency: tumour line A; series mostly up to 45.9 µM; note: nearly all actives have a fitted effect of over 40% in size
# Procedure, shortened: (§2)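 Primary testing used CD133+ neurospheres from four GBM patients, seven concentrations, 48 h exposure and ATP-based viability; confirmation added three slower-growing patient lines.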
# [26] = tested on: astro; assay: as above; details: viability, ATP luminescence, 48 h; series mostly up to 45.9 µM
# Procedure, shortened: as §2
# Glutathione peroxidase 1 (Homo sapiens), sequence (P07203 whole entry, looked up): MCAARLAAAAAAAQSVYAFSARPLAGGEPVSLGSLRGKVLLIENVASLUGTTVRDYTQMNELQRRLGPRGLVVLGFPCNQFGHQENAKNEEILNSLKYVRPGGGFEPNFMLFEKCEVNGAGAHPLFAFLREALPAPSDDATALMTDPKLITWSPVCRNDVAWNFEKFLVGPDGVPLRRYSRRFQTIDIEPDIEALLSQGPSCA
# Phospholipid hydroperoxide glutathione peroxidase GPX4 (Homo sapiens), sequence (P36969 whole entry, looked up): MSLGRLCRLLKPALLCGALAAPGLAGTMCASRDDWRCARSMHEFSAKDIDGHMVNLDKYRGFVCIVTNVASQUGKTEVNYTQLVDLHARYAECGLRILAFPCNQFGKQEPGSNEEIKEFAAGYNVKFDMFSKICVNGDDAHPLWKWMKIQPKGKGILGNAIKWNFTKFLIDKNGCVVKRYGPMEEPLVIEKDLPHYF
# Calcium and integrin-binding protein 1 (Homo sapiens), sequence (Q99828 whole entry, looked up): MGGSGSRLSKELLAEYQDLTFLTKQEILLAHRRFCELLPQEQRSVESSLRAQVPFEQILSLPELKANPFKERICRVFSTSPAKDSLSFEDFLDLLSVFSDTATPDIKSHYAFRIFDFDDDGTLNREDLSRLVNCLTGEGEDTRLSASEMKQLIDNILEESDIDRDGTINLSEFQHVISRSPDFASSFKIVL
structure (smiles),measurement,setting,value
CC[C@@H](C)[C@H]1C(=O)O[C@H](C(C)C)C(=O)N(C)[C@@H]([C@@H](C)CC)C(=O)O[C@H](C(C)C)C(=O)N(C)[C@@H]([C@H](C)CC)C(=O)O[C@H](C(C)C)C(=O)N1C,Potency,[1],inactive
same,Potency,[2],4.3 µM (active)
same,Potency,[3],1.71 µM (active)
same,Potency,[4],inactive
same,Potency,[5],inactive
same,outcome,[6],inactive [at 25.7 µM]
same,Potency,[7],inactive
same,Potency,[8],inactive
same,Potency,[9],inactive
same,Potency,[10],inactive
CC(=O)O[C@@H]1CC2C(C)(C)C(=O)C=C[C@]2(C)C2CC[C@]3(C)C(=CC(=O)O[C@H]3c3ccoc3)[C@@]21C (some centres not stated),Potency,[11],14.6 µM (active)
same,Potency,[12],inactive
same,Potency,[13],11.2 µM (active)
same,Potency,[4],inactive
C=CC(C)(C)C12C=C(O)C(=O)N3/C(=C\c4cnc[nH]4)C(=O)NC31N(OC)c1ccccc12 (configuration not stated),Potency,[11],7.96 µM (active)
same,Potency,[14],inactive
same,Potency,[1],inactive
same,Potency,[3],10 µM (active)
same,Potency,[4],inactive
same,Potency,[5],inactive
same,outcome,[6],inactive [at 25.7 µM]
same,Potency,[7],4.12 µM (active)
same,Potency,[8],inactive
same,Potency,[9],inactive
same,Potency,[15],inactive
same,Potency,[16],inactive
same,Potency,[17],inactive
same,Potency,[18],inactive
same,Potency,[19],inactive
same,Potency,[10],inactive
same,Potency,[20],inactive
same,Potency,[21],inactive
same,Potency,[22],inactive
CNCCCCc1cnc(C)c2[nH]c3ccccc3c12,Potency,[23],inactive
c1ccc2c(c1)Sc1ccccc1N2C[C@@H]1CN2CCC1CC2,max response,[24],-2.33%
same,Potency,[25],inactive
same,Potency,[26],inactive
